Here are results for 30 molecules from PubChem BioAssay (NCI).

Holding throughout (assay): NCI-60 one-dose screen, 48 h (100 = growth as untreated, 0 = no growth, -100 = all killed)
The subject of assay [1] is T-47D breast. Conditions: 10 µM unless noted.
The subject of assay [2] is BT-549 breast. Particulars: 10 µM unless noted.
Assay [3] has as its system MDA-MB-435 melanoma. Particulars: 10 µM unless noted.
The test system of assay [4] is SW-620 colon. Conditions: 10 µM unless noted.
Assay [5] deals with MCF7 breast. Conditions: 10 µM unless noted.
Assay [6] has as its system HCT-116 colon. Particulars: 10 µM unless noted.
Assay [7] concerns HCC-2998 colon. Conditions: 10 µM.
Assay [8] relates to KM12 colon. Conditions: 10 µM unless noted.

This is part of a sample that, as a whole, favours compounds with a hit. Of some 83,000 tested, about 20% had one in any assay.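 Cell lines were cultured in 96-well plates, exposed to a single compound concentration, and assessed for percent growth 48 hours later.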 A number with no mark means an inactive call. Activity calls are given as the source filed them. Rule for the calls: active = growth percent below 10; inactive = the rest.

Consider `Cc1cccc(C)c1N1C(c2ccccc2)=NNC12C=CC(=O)c1c(O)cccc12` (stereo not given), for which the growth was 96.2% in assay [1]; 44.7% in assay [2]; -90.1% (active) in assay [3]; 103% in assay [4]; 78.7% in assay [5]; 45.3% in assay [6]. Further, the growth in assay [7] is 98.5%; in assay [8], 75.9%.
Consider `COC(=O)N[C@@H](C)CNc1nccc(-c2cn(C(C)C)nc2-c2cc(Cl)cc(NS(C)(=O)=O)c2F)n1`, for which the growth was 79.3% in assay [1]; 72.9% in assay [2]; 25.5% in assay [3]; 52.7% in assay [4]; 95.2% in assay [5]; 19.5% in assay [6]. The growth in assay [7] was 69.6%; in assay [8], 69.7%.
As to `Cc1cc(Nc2nc(N[C@@H](C)c3ncc(F)cn3)ncc2Cl)n[nH]1`, the growth in assay [1] was 86.5%; in assay [2] it was 65.3%; in assay [3], 77.2%; in assay [4], 58%; in assay [5] it was 63.1%; in assay [6] it was 62.4%. For the same molecule, the growth in assay [7] was 61.4%; in assay [8], 14.7%.
`CCn1cc(-c2ccnc3[nH]c(-c4cccc(CN(C)C)c4)cc23)c(-c2ccc(NC(=O)N(C)C)cc2)n1`: the growth in assay [1] is 58%; in assay [2], 14.1%; in assay [3], 51.3%; in assay [4] it was 2.66% (active); in assay [5], 16.1%; in assay [6] it was 8.47% (active). Also, the figures for the growth in assay [7] and in assay [8] were 60% and 11.1%, respectively.
`COc1cc(C(=O)NNC(=O)c2ccc(NC(=O)CCl)cc2)cc(OC)c1OC`: the growth is 64.3% in assay [1]; 66.8% in assay [2]; 92.5% in assay [3]; 65.5% in assay [4]; 61.8% in assay [5]; 44.5% in assay [6]. Also, the growth in assay [7] is 88.7%; in assay [8], 99.7%.
Take `CCNC(=O)Nc1nc2ccc(Oc3ccnc(C(=O)NC)c3)cc2s1`: the growth in assay [1] is 62.6%; in assay [2] it was 90.6%; in assay [3], 3.1% (active); in assay [4] it was 45.8%; in assay [5], 36.9%; in assay [6], 56%. Also, the growth is 71.9% in assay [7] and 33.4% in assay [8].
For the molecule `Cc1c(Cn2c(C)nc3c(C(=O)O)cc(N4CCOCC4)cc32)cccc1C(F)(F)F`, the growth in assay [1] is 69.2%; in assay [2], 70.9%; in assay [3], 106%; in assay [4] it was 102%; in assay [5], 92.6%; in assay [6] it was 92.1%. The growth in assay [7] and in assay [8] was 103% in each case.
For `COc1ccc2c(CCCc3ccc(Cl)cc3Cl)c3[n+](cc2c1OC)CCc1cc2c(cc1-3)OCO2`, the growth is 3.35% (active) in assay [1]; -28% (active) in assay [2]; -71.2% (active) in assay [3]; 4.21% (active) in assay [4]; 6.01% (active) in assay [5]; -11.6% (active) in assay [6]. Also, the growth in assay [7] was -83.7% (active); in assay [8], -55.3% (active).
Turning to `CCCc1cc2cc(-n3nc(C)c4c3CC(C)(C)CC4=O)cc(NC3CCC(O)CC3)c2c(=O)[nH]1` (stereo not given), the growth in assay [1] is 38.2%; in assay [2], 29.2%; in assay [3] it was 20.8%; in assay [4], 24.9%; in assay [5] it was 25.4%; in assay [6], 11.3%. Further, the growth in assay [7] is 24.7%; in assay [8] it was 4.71% (active).
For the molecule `Cc1cc(N(CCNc2ccnc3cc(Cl)ccc23)Cc2ccc3c(c2)OCO3)nc(N2CCCC2)n1`, the growth in assay [1] was -36.4% (active); in assay [2], -7.74% (active); in assay [3], -69.5% (active); in assay [4] it was 8.91% (active); in assay [5] it was 7.77% (active); in assay [6], -68.8% (active). Moreover, the values for the growth in assay [7] and in assay [8] were -24.4% (active) and 44.9%, respectively.
For the molecule `C/C(=C(/c1ccc(Cl)cc1)c1ccc(OCCN2CCCCCC2)cc1)c1ccccc1`, the growth in assay [1] is 71.1%; in assay [2], 84.4%; in assay [3], 92.6%; in assay [4], 54%; in assay [5], 76%; in assay [6], 50%. The growth in assay [7] is 93.8%; in assay [8], 30.7%.
As for `COc1cc(F)c(F)c(Nc2ccc(I)cc2F)c1NS(=O)(=O)C1(C[C@H](O)CO)CC1`, the growth in assay [1] is 22.6%; in assay [2], 62.1%; in assay [3], 24.3%; in assay [4], 19.3%; in assay [5] it was 61.5%; in assay [6], 11.2%. The values for the growth in assay [7] and in assay [8] were -23.6% (active) and 24.2%, respectively.
As to `Cc1cnc(NC(=O)Nc2cc(Br)c(C)cc2OC[C@@H]2CNCCO2)cn1`, the growth is -46.5% (active) in assay [1]; 23.6% in assay [2]; -36.2% (active) in assay [3]; 20.8% in assay [4]; 2% (active) in assay [5]; 10.4% in assay [6]. For the same molecule, the growth was 12% in assay [7] and 15% in assay [8].
As to `Cn1ncc(Cl)c1-c1cc(C(=O)N[C@H](CN)Cc2ccc(F)c(F)c2)oc1Cl`, the growth in assay [1] was -50.7% (active); in assay [2], -66.4% (active); in assay [3], -59.8% (active); in assay [4], 27.9%; in assay [5], -28.5% (active); in assay [6] it was -28.3% (active). Moreover, the growth in assay [7] is -89.9% (active); in assay [8], -39.2% (active).
Consider `[2H]C1([2H])[C@H](C)O[C@H](C)C([2H])([2H])N1c1ccc(NC(=O)c2cccc(-c3ccc(OC(F)(F)F)cc3)c2C)cn1`, for which the growth is 41.7% in assay [1]; 63.9% in assay [2]; 73.4% in assay [3]; 90% in assay [4]; 66.8% in assay [5]; 56.9% in assay [6]. For the same molecule, the growth is 82.4% in assay [7] and 73.2% in assay [8].
As for `CCOC(=O)C1=C(C)NC(=O)NC1c1cc(=O)oc2ccc(C)cc12` (stereo not given), the growth in assay [1] was 94.5%; in assay [2] it was 111%; in assay [3] it was 117%; in assay [4], 108%; in assay [5] it was 91.3%; in assay [6] it was 100%. The growth is 96.2% in assay [7] and 101% in assay [8].
In the case of `CCOc1cc2ncc(C#N)c(Nc3ccc(OCc4ccccn4)c(Cl)c3)c2cc1NC(=O)/C=C/CN(C)C`, the growth in assay [1] was 15.9%; in assay [2] it was 39.4%; in assay [3] it was -87.7% (active); in assay [4], -63.9% (active); in assay [5], -6.35% (active); in assay [6], -81.2% (active). For the same molecule, the growth in assay [7] is 50.8%; in assay [8], -60% (active).
Turning to `CC(=Nc1ccccc1)C1=C(O)C(Cc2ccccc2)NC1=O` (stereo not given), the growth in assay [1] was 67.6%; in assay [2] it was 13.9%; in assay [3] it was -27.3% (active); in assay [4] it was 19.3%; in assay [5], 9.54% (active); in assay [6], 2.49% (active). Besides, the growth is -20.6% (active) in assay [7] and -46.3% (active) in assay [8].
As for `COC(=O)[C@@H](OC)[C@@H]1Cc2cc3cc(OC4CC(OC5CC(O)C(O)C(C)O5)C(O)C(C)O4)c(C)c(O)c3c(O)c2C(=O)[C@H]1OC1CC(OC2CC(OC3CC(C)(O)C(O)C(C)O3)C(O)C(C)O2)C(O)C(C)O1` (stereo not given in full), the growth is 4% (active) in assay [1]; -32.9% (active) in assay [2]; -62.4% (active) in assay [3]; 8.04% (active) in assay [4]; 8.9% (active) in assay [5]; 3.51% (active) in assay [6]. For the same molecule, the growth in assay [7] was -32.9% (active); in assay [8], 1.5% (active).
In the case of `C#Cc1cccc(Nc2ncnc3cc4c(cc23)OCCOCCOCCO4)c1`, the growth in assay [1] was 33%; in assay [2], 50.3%; in assay [3], 24.6%; in assay [4], 84.7%; in assay [5], 56.1%; in assay [6] it was 64.7%. The growth in assay [7] is 97.9%; in assay [8], 53%.
With `O=C(CNc1nc2ccccc2s1)Nc1ccc(-c2nc3ccccc3s2)cc1`, the growth was 73.9% in assay [1]; 106% in assay [2]; 109% in assay [3]; 109% in assay [4]; 24.8% in assay [5]; 98.9% in assay [6]. Moreover, the values for the growth in assay [7] and in assay [8] were 92.1% and 99.2%, respectively.
For `N#Cc1cc2[nH]c3ccc(OC(F)(F)F)cc3c2oc1=O`, the growth is 61.2% in assay [1]; 76.5% in assay [2]; 12.7% in assay [3]; 71.6% in assay [4]; 81.4% in assay [5]; 81.2% in assay [6]. Moreover, the growth was 83.3% in assay [7] and 80.2% in assay [8].
In the case of `Cc1nc2cc(-c3nn(C(C)C)c4ncnc(N)c34)ccc2o1`, the growth in assay [1] was -39.9% (active); in assay [2], -14.5% (active); in assay [3], -20.5% (active); in assay [4] it was 2.48% (active); in assay [5], -4.42% (active); in assay [6] it was 7.77% (active). The growth was -8.93% (active) in assay [7] and 0.531% (active) in assay [8].
For the molecule `COc1c(OCCCN2CCOCC2)ccc2c3n(c(=NC(=O)c4cnc(N)nc4)nc12)CCN3`, the growth in assay [1] is -24% (active); in assay [2] it was -5.84% (active); in assay [3] it was 4.22% (active); in assay [4], 20.5%; in assay [5], 11.9%; in assay [6] it was 13.8%. Also, the growth in assay [7] is -15.7% (active); in assay [8], -2.1% (active).
For `Cc1cc(O)cc(-c2c(-c3ccnc(-c4cccnc4)c3)cnn2C)c1`, the growth was 29.3% in assay [1]; 75.1% in assay [2]; 61.9% in assay [3]; 83.4% in assay [4]; 43.5% in assay [5]; 71.9% in assay [6]. The growth in assay [7] is 88.2%; in assay [8], 68.6%.
Take `COc1ccc(C(=O)N2c3ccccc3Sc3ccccc32)c(F)c1`: the growth is 40.2% in assay [1]; 22.7% in assay [2]; -37.6% (active) in assay [3]; 15% in assay [4]; 24.2% in assay [5]; 20.1% in assay [6]. Also, the results for the growth in assay [7] and in assay [8] were 30.3% and 22.7%, respectively.
For `COc1ccc(/C(C)=C(\c2ccc(Cl)cc2)c2ccc(OCCN3CCCCCC3)cc2)cc1`, the growth in assay [1] was 39.6%; in assay [2], 63.5%; in assay [3], 65.9%; in assay [4], 45%; in assay [5], 36.5%; in assay [6] it was 38.3%. In addition, the values for the growth in assay [7] and in assay [8] were 82.1% and 31.2%, respectively.
In the case of `C=C1C(=O)O[C@H]2[C@H]1CC/C(Cn1cc(-c3cc(C)c(C)cc3C)nn1)=C\CC[C@@]1(C)O[C@@H]21`, the growth was -46.8% (active) in assay [1]; -66.1% (active) in assay [2]; -56.3% (active) in assay [3]; -79.2% (active) in assay [4]; -62.3% (active) in assay [5]; -87.4% (active) in assay [6]. Also, the values for the growth in assay [7] and in assay [8] were -91.7% (active) and 14.1%, respectively.
For `O=C1C=CC2(NN=C(c3ccccc3)N2c2cccc(Cl)c2)C(Cl)=C1` (stereo not given), the growth is 37.9% in assay [1]; 88.5% in assay [2]; 86.3% in assay [3]; 90.2% in assay [4]; 79% in assay [5]; 73.4% in assay [6]. Further, the growth in assay [7] is 105%; in assay [8], 78.1%.
On to `Cc1cc([C@@H](C)Nc2ccccc2C(=O)O)c2nc(N3CCOCC3)cc(=O)n2c1`, for which the growth in assay [1] was -27.6% (active); in assay [2], 22.3%; in assay [3], 58%; in assay [4], 35%; in assay [5], 16.4%; in assay [6], 23%. Moreover, the growth in assay [7] is 60.1%; in assay [8], 57%.
